Results reported in PubChem BioAssay.
A number with no mark means an inactive call. No rule for the calls is given here.

Target: Pantothenate synthetase (Mycobacterium tuberculosis (strain ATCC 25618 / H37Rv)) (UniProt P9WIL5)
Test: Coupled enzyme confirmation of inhibitors against recombinant Mtb PanC (AID 375);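 also: 0% = full reaction with vehicle and 100% = no enzyme background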
Conditions: coupled enzyme assay; at 10 µM, hits give high values

Pantothenate synthetase (Mycobacterium tuberculosis (strain ATCC 25618 / H37Rv)), sequence (P9WIL5 whole entry, looked up): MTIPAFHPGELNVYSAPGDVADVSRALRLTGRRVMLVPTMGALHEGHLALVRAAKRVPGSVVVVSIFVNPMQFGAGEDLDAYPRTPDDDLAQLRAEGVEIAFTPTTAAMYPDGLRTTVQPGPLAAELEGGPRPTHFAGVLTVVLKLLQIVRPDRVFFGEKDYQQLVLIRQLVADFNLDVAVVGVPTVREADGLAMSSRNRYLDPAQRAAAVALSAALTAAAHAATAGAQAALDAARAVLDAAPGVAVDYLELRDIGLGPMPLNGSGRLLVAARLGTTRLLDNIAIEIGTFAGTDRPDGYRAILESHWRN

Structure (SMILES)	inhibition
c1csc(-c2nc3nc4ccccc4nc3n2Cc2ccc3c(c2)OCO3)c1	0%
CCCCC(CC)C(=O)Nc1ccc(Cl)cn1 (stereo not given)	8%
COc1cccc(-c2nnn(CC(=O)O)n2)c1	0%
COCCNC(=O)C(c1ccc(C)o1)N(Cc1cccs1)C(=O)c1snc(C(N)=O)c1N (stereo not given)	4%
Cn1c(CCNC(=O)c2ccco2)nc2cc(NC(=O)C3CCCCC3)ccc21	0%
Cc1cc(C)nc(N2CCCC(C(=O)Nc3nc4ccc(S(C)(=O)=O)cc4s3)C2)n1 (stereo not given)	4%
COc1ccc(CNc2oc(COc3ccccc3Cl)nc2C#N)cc1	0%
Cc1ccccc1Cn1nc(C)c(NC(=O)c2noc3c2CCCC3)c1C	5%
O=C(Nc1nc(-c2ccccn2)cs1)C1CC1	0%
CCOc1ccc(C(=O)N2CCN(C(=O)c3ccco3)CC2)cc1OCC	1%
CCN1CCN(C(=O)c2oc(=O)c3ccccc3c2-c2ccc(C)cc2)CC1	0%
CCN(CC)CCOC(=O)C(c1ccccc1)c1ccccc1	0%
O=C(c1ccco1)N1CCN(CCCCN2C(=O)c3ccccc3C2=O)CC1	5%
CCCCc1c(O)nc(N2CCN(Cc3ccccc3)CC2)[nH]c1=O	7%
CCOc1ccc2nc(S(N)(=O)=O)sc2c1	3%
NC(N)=NC(N)=NCCc1ccccc1	4%
CN(C)CCCNC(=O)CCC1CCCCC1	6%
CC(C)(C)SCCNC(=O)CN1C(=O)c2ccccc2S1(=O)=O	0%
CCOC(=O)N1CCN(C(=O)c2ccc(CS(=O)(=O)c3c(Cl)cccc3Cl)o2)CC1	0%
Cc1csc(NC(=O)CCn2c(=O)oc3ccccc32)n1	1%

Structure (SMILES)	inhibition
CCOC(=O)N1CCN(c2c(NCCN(C)Cc3ccccc3)c(=O)c2=O)CC1	0%
O=c1[nH]c2ccccc2nc1NCCN1CCOCC1	1%
COCc1cc(C)nc(SCC(=O)Nc2cccc(C)c2C)c1C#N	5%
COC(=O)c1cc(-c2c(C)oc3cc(O)ccc3c2=O)c(C)o1	3%
COc1ccc(C(=O)CSc2nc(C)cc(=O)[nH]2)cc1	0%
C[C@]12C[C@H](O)[C@H]3[C@@H](CCC4=CC(=O)CC[C@@]43C)[C@@H]1CC[C@@H]2C(=O)CO	0%
CC1CCc2c(sc3c2C2=NS(=O)(=O)CCN2C=N3)C1 (stereo not given)	2%
N=c1sc2ccccc2n1-c1ccccc1	3%
CC1CCN(S(=O)(=O)c2cn(CC(=O)N3CCN(C)CC3)c(=O)c3ccccc23)CC1	4%
CNS(=O)(=O)c1cccc(C(=O)OCC(=O)c2cc(C)n(-c3ccc4c(c3)OCO4)c2C)c1	0%
O=C(Nc1ccc(N2CCCC2)cc1)c1ccc(Br)o1	0%
Cc1ccc(N2CC(C(=O)N3CCN(C(=O)c4ccco4)CC3)CC2=O)cc1 (stereo not given)	0%
CCC(=O)Nc1cc2nn(-c3ccccc3)nc2cc1Cl	0%
C[C@]12CC[C@@H]3c4ccc(O[C@@H]5O[C@H](C(=O)O)[C@@H](O)[C@H](O)[C@H]5O)cc4CC[C@H]3[C@@H]1C[C@@H](O)[C@@H]2O	14%
COC(=O)COc1nc(C)c(Br)c(OC)n1	0%
CCOC(=O)Cn1c(CN2CCOCC2)nc2c1c(=O)[nH]c(=O)n2C	0%
CCc1nnc(NC(=O)c2ccc(S(=O)(=O)NCC(C)C)cc2)s1	0%
O=C(CSc1nc(O)c(Cc2ccccc2)c(=O)[nH]1)Nc1ccccc1	0%
COc1ccc(OC)c(NC(=O)Cc2coc3ccc(C)cc23)c1	6%
Cc1ccc(SCCC(=O)N(C)C)cc1	0%
